Measurements reported in PubChem BioAssay (EPA / NIEHS).
Activity calls are given as the source filed them. How the source made its calls: active means hit-call score of the fitted dose curve at least 0.9, where 1 is the maximum; inactive means score below 0.9.

Experiment: CCTE_Padilla_ZF_Score.Craniofacial: CCTE's 144 Hour Post-fertilization zebrafish Assay Score for Craniofacial Malformation, Padilla Lab (AID 2284405)
Protocol: CCTE_Padilla_ZF_Phenotype_Score is a whole embryo, multiplexed assay using zebrafish ova exposed for 144 hours post fertilization on a 96-well plate.CCTE_Padilla_ZF_Score.Craniofacial is one of one assay component(s) measured or calculated from the CCTE_Padilla_ZF_Phenotype_Score assay. It is designed to make measurements of zebrafish development as detected with brightfield microscopy of developing zebrafish embryos.Data from the assay component CCTE_Padilla_ZF_Score.Craniofacial was analyzed into 1 assay endpoints. This assay endpoint, CCTE_Padilla_ZF_Score.Craniofacial, was analyzed in the positive analysis fitting direction relative to DMSO as the negative control and baseline of activity. Using a type of viability reporter, gain-of-signal activity can be used to understand changes in developmentals as they relate to the whole embryo. To generalize the intended target to other relatable targets, this assay endpoint is annotated to the zebrafish development intended target family, where the subfamily is craniofacial morphogenesis.
Zebrafish husbandry: Wild type adult zebrafish (Danio rerio; undefined outbred stock obtained from Aquatic Research Organisms, Hampton, NH, 03842) were housed in an AAALAC-approved animal facility at 28C with a 14:10 h light: dark cycle (lights on at 08:30 h). Adult fish (2-3 females per male; density = 15-20 adults per tank) were kept in one of several 9-liter (L) flow-through colony tanks (Aquaneering Inc., San Diego, CA). All adults in a colony tank were placed in a 2 L (static) breeding tank (Aquatic Habitats, Apopka, FL) one hour prior to light onset. Typically, adults from two to three colony tanks were mated on the same day. Two hours after light onset the adults were returned to the colony tank. All embryos were gathered from each breeder tank, pooled, and placed in a 28C water bath for 2 h, followed by two washes with 0.06% bleach (v/v) in 10% Hanks' Balanced Salt Solution (13.7 mM NaCl 0.54 mM KCl, 25 uM Na2HPO4, 130 uM CaCl2 100 um MgSO4 and 420 um NaHCO3,), hereafter referred to as Hanks' solution, for 5 min in order to remove any residual bacteria or fungi. Immediately following washing, the embryos were examined, and healthy embryos were separated from dead or unfertilized eggs and moved into fresh Hanks'. Chemical exposures: Zebrafish embryos were exposed in 96-well plates. Between 6- and 8-hours post fertilization (hpf), healthy embryos (with chorions) were transferred, one embryo per well, into 96 well (0.5 mL) microtiter plates (Cell Culture-Treated, Flat-Bottom Microplate 96 well [Corning Costar, Kennebunk, ME; Cat 09-761-145]) filled with 200 uL of Hanks' solution. A random number generator was used to assign the order in which the rows of embryos were plated in 96 well plates each week. After plating, the embryos were dosed with 0.8 uL of the chemical dosing solution then immediately sealed with AlumaSeal II (Excel Scientific Inc, Victorville, CA) to prevent volatilization of the chemicals, and then placed in a leakproof secondary container. These containers were placed in an incubator maintained on a 14:10 h light: dark cycle at 26C for rearing. On 5 dpf, live larvae were gently moved out of the plate with test chemicals and into a new 96 well mesh plate (Millipore Corp., Bedford, MA) with just the Hanks' solution. Once within the mesh well plate, the animals were rinsed with 400 uL of fresh Hanks' three times, and then the plates were covered with a non-adhesive material (Microseal A, BioRad, Hercules, CA), plate lid added, and then plate sides wrapped in Parafilm (PM992, Bermis Company, Neenah, WI), and returned to the incubator. […]

Row | SMILES | outcome | AC50
1 | O=C(O)C=CC(F)(C(F)(F)F)C(F)(F)F | inactive | 
2 | OCC(F)(F)OC(F)(F)C(F)(F)OC(F)(F)C(F)(F)OC(F)(F)F |  | 20.2 µM (active)
3 | O=C(O)C(F)(F)OC(F)(F)C(F)(F)OC(F)(F)F | inactive | 
4 | O=C(O)C(F)(OC(F)(F)C(F)(F)C(F)(F)F)C(F)(F)F (centres undefined) | inactive | 
5 | NC(=O)C(F)(F)C(F)(F)F | inactive | 
6 | OCC(F)(F)OC(F)(F)C(F)(F)OC(F)(F)C(F)(F)OC(F)(F)CO | inactive | 
7 | O=C(O)C(F)(F)C(F)(F)C(=O)O | inactive | 
8 | CC(O)C(F)(F)C(F)(F)F (centres undefined) | inactive | 
9 | OCC(F)(F)OC(F)(F)C(F)(F)OC(F)(F)CO | inactive | 
10 | O=C(O)C(F)(F)OC(F)(F)C(F)(F)OC(F)(F)C(=O)O | inactive | 
11 | COC(=O)C(F)(F)C(F)(F)OC(F)(C(F)(F)F)C(F)(F)OC(F)=C(F)F (centres undefined) | inactive | 
12 | O=S(=O)(F)C(F)(F)C(F)(F)C(F)(F)C(F)(F)C(F)(F)C(F)(F)C(F)(F)C(F)(F)F | inactive | 
13 | C=CC(=O)OCC(F)(F)C(F)F | inactive | 
14 | FC(F)(F)C(F)(C(F)(F)F)C(F)(F)C(F)(F)CC1CO1 (centres undefined) | inactive | 
